Laboratory results: PubChem BioAssay AID504451 (NMMLSC, 2011)
Hit rate of the full screen: of about 2,000 compounds, about 80 (4%) were called active.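 The calls were made as follows: active = aptamer displacement above 40%, near three times the noise of non-fluorescent compounds, on plates passing quality checks; inactive = the rest.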 For the sample, actives were picked, then their nearest neighbours and some compounds at random.

biological target: Beta-adrenergic receptor kinase 1 (Homo sapiens) (UniProt P25098); assay: GRK2 aptamer-displacing inhibitors, retest, confirmation, biochemical, cherry pick 1, bead flow cytometry (AID 504451); conditions: bead-bound GRK2, FAM-aptamer displacement, at 10 µM, stronger effect = higher value;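 also: negative values mostly reflect intrinsic compound fluorescence rather than true enhancement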
Sequence (P25098 whole entry, looked up): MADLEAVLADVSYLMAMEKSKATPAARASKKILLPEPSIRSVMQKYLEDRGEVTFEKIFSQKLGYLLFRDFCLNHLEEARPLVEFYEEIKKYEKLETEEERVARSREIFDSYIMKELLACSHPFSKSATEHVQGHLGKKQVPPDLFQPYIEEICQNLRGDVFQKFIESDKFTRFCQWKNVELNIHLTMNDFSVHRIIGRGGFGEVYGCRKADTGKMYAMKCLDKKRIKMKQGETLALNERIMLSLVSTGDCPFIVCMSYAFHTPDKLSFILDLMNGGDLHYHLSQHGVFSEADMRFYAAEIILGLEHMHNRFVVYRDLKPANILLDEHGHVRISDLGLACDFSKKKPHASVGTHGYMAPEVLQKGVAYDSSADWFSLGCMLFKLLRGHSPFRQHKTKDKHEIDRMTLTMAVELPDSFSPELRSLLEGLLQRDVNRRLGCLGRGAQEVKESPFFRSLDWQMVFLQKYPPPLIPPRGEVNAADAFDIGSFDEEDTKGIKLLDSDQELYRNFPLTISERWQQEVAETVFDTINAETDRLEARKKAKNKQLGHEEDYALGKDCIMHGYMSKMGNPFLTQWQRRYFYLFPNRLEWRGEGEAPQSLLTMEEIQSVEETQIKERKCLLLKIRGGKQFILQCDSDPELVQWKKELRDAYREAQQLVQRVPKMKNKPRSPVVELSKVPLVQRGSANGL

| SMILES | aptamer displacement |
| --- | --- |
| COc1ccc(N2C(=O)/C(=C/c3ccco3)C(=O)NC2=S)cc1 | 86.6% (active) |
| O=C1NC(=O)N(Cc2ccco2)C(=O)/C1=C\c1cccn1CCOc1ccccc1 | 0.73% (inactive) |
| Cc1c(C(=O)O)cccc1-n1c(C)cc(/C=C2\C(=O)NC(=O)N(c3ccc4c(c3)OCO4)C2=O)c1C | 37.1% (inactive) |
